Results as given in the supplement of paper PMC11732987, “Enantioselective OTUD7B fragment discovery through chemoproteomics screening and high-throughput optimisation” (Communications Chemistry, 2025).

Target: T1, VCPIP1 (UniProt Q96JH7)
T1 sequence (whole entry): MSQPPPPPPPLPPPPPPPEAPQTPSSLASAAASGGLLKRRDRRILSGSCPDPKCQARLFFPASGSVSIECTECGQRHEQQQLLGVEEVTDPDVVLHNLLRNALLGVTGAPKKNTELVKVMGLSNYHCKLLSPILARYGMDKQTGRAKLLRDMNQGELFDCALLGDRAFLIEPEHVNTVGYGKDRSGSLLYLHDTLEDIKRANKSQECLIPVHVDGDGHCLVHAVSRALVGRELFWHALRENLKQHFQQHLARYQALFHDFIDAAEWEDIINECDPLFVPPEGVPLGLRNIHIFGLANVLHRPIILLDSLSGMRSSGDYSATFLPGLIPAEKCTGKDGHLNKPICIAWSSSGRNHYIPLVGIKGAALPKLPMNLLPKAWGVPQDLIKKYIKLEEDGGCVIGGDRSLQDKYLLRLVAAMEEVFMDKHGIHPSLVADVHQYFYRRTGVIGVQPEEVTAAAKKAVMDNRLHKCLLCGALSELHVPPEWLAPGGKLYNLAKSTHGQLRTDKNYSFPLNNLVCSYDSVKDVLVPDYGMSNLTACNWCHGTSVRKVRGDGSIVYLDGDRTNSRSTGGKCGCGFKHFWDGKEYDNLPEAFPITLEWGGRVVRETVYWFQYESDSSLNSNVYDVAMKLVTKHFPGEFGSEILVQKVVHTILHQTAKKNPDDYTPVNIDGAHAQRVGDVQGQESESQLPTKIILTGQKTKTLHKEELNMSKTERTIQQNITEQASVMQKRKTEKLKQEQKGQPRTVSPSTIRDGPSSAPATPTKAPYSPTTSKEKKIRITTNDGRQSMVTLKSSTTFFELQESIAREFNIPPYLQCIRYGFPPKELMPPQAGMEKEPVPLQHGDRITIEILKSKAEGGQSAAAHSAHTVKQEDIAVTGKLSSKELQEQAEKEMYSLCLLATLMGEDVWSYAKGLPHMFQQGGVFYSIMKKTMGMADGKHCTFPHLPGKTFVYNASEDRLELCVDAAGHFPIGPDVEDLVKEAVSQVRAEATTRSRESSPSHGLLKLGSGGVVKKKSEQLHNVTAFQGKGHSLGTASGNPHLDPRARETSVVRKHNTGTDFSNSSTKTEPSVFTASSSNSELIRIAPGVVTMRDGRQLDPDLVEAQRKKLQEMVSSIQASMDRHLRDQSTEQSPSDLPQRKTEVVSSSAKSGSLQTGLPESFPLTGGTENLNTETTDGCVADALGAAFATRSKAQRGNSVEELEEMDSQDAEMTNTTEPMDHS
Test: log2 ratio of Biotin-Ahx-Ub-VS probe labelling (fragment/DMSO); higher = less target engagement (more negative = stronger competition), active = hit call of the paper (q ≤ 0.05, log2 ratio ≤ -1)
Settings: compound concentration: 200 uM; treatment time: 3 h
Description: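 Competitive ABPP in HEK293T cell lysate. Lysates were treated with each chloroacetamide fragment at 200 µM for 3 h, then with Biotin-Ahx-Ub-VS (0.5 µM, 1 h), NeutrAvidin-enriched and analysed by diaPASEF LC-MS/MS. Protein LFQ was median-normalised; average log2 ratio is fragment/DMSO from an unpaired t-test (n=3 treated, n=44 DMSO). Hits: q ≤ 0.05, log2 ratio ≤ -1, unique peptides ≥ 2.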

log2 ratio of Biotin-Ahx-Ub-VS probe labelling, inactive:
Cc1ccc(CN(C)C(=O)CCl)o1 -0.13, CCCn1nccc1NC(=O)CCl -0.41, CS(=O)(=O)N1CCCN(C(=O)CCl)CC1 -0.326, O=C(CCl)N1CCc2ccccc2C(O)C1 (stereo not given) -0.506, Cc1nc(CN2CCN(C(=O)CCl)CC2)cs1 -0.304, O=C(CCl)N1CCC[C@@H]1c1ccon1 -0.499, COc1cccc(CN(C)C(=O)CCl)c1 -0.854, O=C(CCl)N1CCN(c2nc3ccccc3o2)CC1 -0.288, O=C(CCl)N1CCc2sccc2C1 -0.819, Cn1cc(CN(Cc2ccc(Cl)cc2)C(=O)CCl)cn1 -0.623, O=C(CCl)Nc1cc(Cl)ccc1C(=O)O -0.241, COc1ccccc1C(C)NC(=O)CCl (stereo not given) -0.998, C[C@H]1CN(C(=O)CCl)CCN1C(=O)c1cnn(C)c1.Cl -0.157, Cc1ccn2cc(CNC(=O)CCl)nc2c1.Cl -0.598, Cc1noc(N2CCN(C(=O)CCl)CC2)n1.Cl 0.15, O=C(CCl)NCCc1ccc(F)cc1 -0.91, Cl.O=C(CCl)N1CCn2ncc(O)c2C1 -0.764, Cc1ncsc1CCNC(=O)CCl 0.0583, Cc1cc(C(=O)NC2CCN(C(=O)CCl)CC2)no1 -0.548, Cl.O=C(CCl)NC1(c2ncccn2)CCC1 -0.136

log2 ratio of Biotin-Ahx-Ub-VS probe labelling, active:
CC(NC(=O)CCl)c1ccc2[nH]ncc2c1 (stereo not given) -2.26, O=C(CCl)N1CCCC1c1ccsc1 (stereo not given) -1.07, O=C(CCl)Nc1ccc(F)cc1Cl -1.05, COc1cc(Cl)c(C)cc1NC(=O)CCl -1.24, O=C(CCl)NCc1ccc(Cl)cc1 -1.16, N#Cc1cnn(-c2ccccc2)c1NC(=O)CCl -2.18, Cc1c(C#N)c(NC(=O)CCl)n(Cc2ccco2)c1C -2.32, Cc1ccc(N2CCC(NC(=O)CCl)C2=O)cc1 (stereo not given) -2.9, Cc1cccc(N(CCC#N)C(=O)CCl)c1C -2.23, O=C(CCl)N1CCOC(CCc2ccccc2)C1 (stereo not given) -2.79, Cc1cnc2[nH]cc(CCNC(=O)CCl)c2c1 -1.05, Cc1noc(C)c1CNC(=O)CCl -1.8, CC(NC(=O)CCl)c1cccc(Cl)c1 (stereo not given) -1.59, C/C(=C\CNC(=O)CCl)c1cnn(C)c1.Cl -1.53, Cl.O=C(CCl)NCc1cc2c(nc1O)CCCC2 -1.56, C#Cc1cccc(NC(=O)CCl)c1 -2.17, O=C(CCl)NCc1ccc(N2CCOCC2)c(F)c1 -2.18, Cc1ccc(C(=O)NCCNC(=O)CCl)cc1 -2.4, Cc1nc(-c2cccc(NC(=O)CCl)c2)cs1 -1.87, N#Cc1ccc(CNC(=O)CCl)cc1 -1.31
